# Source: PubChem
# Shown are actives, neighbours in structure and some others; about 1.5% of the full set was active somewhere.
# APE1 inh: qHTS Assay for Inhibitors of the Human Apurinic/apyrimidinic Endonuclease 1 (APE1); DNA repair nuclease/redox regulator APEX1 (Homo sapiens), P27695; Potency, µM (doses to about 65.8 µM), without a hit: at the highest dose activity change, negative = inhibition, hits mostly inhibitors; recombinant APE1, TAMRA/BHQ-2 abasic DNA cleavage fluorescence; AID 2517, 2012; hit rate 0.35% among 350,000;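 note: potency is the fitted concentration of half-maximal effect; plate controls were vehicle for no effect and reference inhibitor for full effect; nearly all actives have a fitted effect of over 55% in size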
# Target sequence (P27695 whole entry, looked up): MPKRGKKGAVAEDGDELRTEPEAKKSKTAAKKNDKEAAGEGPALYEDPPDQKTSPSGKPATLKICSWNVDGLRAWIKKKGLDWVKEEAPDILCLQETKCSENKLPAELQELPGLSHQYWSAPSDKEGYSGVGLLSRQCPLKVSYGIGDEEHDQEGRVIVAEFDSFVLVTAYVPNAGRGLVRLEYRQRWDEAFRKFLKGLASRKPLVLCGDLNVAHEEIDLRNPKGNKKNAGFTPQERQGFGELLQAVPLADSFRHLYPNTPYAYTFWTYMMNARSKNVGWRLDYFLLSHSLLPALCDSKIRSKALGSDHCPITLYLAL
#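 Enzyme (0.75 nM final) and test compound are incubated 15 min at room temperature before adding 50 nM quenched THF abasic-site duplex. Cleavage dequenches TAMRA, followed at 525/598 nm over three reads one minute apart.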
# PI5P4Ka inh: qHTS for Inhibitors of phosphatidylinositol 5-phosphate 4-kinase (PI5P4K); Phosphatidylinositol 5-phosphate 4-kinase type-2 alpha (Homo sapiens), P48426; PI5P4Kalpha enzyme, ADP-Glo luminescence, 60 min; active compounds read low; max response, %; hit rate 1.2% among 330,000; AID 652105, 2013; active = max response of -50% or lower; inconclusive = between -30% and -50%; inactive = -30% or higher; note: value at the top dose of about 77 µM
#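 Enzyme plus substrate dispensed, test compounds pinned in, then ATP (5 microM final) added. After 60 min at RT, ADP-Glo reagent 1 for 45 min and reagent 2 for 30 min preceded luminescence imaging.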
# FEN1 inh: qHTS Assay for the Inhibitors of Human Flap endonuclease 1 (FEN1) | Recombinant FEN1 flap cleavage, fluorescence, 15 min | Potency, µM (highest dose often 114 µM), for inactives: at the top dose activity change, negative = inhibition, most hits filed as inhibitors | hit rate 0.35% among 390,000; note: potency is the fitted concentration of half-maximal effect; nearly all actives have a fitted effect of over 65% in size
# Target sequence (P39748 whole entry, looked up): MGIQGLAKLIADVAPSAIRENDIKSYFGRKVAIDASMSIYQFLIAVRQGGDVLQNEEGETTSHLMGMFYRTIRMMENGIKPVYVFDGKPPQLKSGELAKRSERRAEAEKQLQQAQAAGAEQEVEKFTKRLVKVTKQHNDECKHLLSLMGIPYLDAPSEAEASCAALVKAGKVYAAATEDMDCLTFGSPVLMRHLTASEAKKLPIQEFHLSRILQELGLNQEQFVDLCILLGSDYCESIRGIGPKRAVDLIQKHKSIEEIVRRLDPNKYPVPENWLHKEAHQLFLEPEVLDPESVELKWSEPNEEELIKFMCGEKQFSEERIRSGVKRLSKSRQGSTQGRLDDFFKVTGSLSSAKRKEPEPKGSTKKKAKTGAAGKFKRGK
#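 Enzyme 10 nM, 15 min RT preincubation with compound; start with substrate 50 nM final; reads at 0 and 15 min; qHTS titration, four-parameter Hill fit.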
# GCN5L2 inh: qHTS Assay for Inhibitors of GCN5L2; GCN5L2 HAT assay, ThioGlo1 CoA-SH fluorescence; Potency, µM (titrated, usually from 58.9 µM), for the others: at the highest dose activity change, negative = inhibition, most hits filed as inhibitors; hit rate 0.21% among 390,000; AID 504327, 2011; Histone acetyltransferase KAT2A (Homo sapiens), Q92830; note: potency is the fitted concentration of half-maximal effect
#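 qHTS, 1536-well. 20nM enzyme, pH 7.5 HEPES/EDTA/Tween-20 buffer; 15 min compound preinc., RT. Start: 75uM H3(1-25), 70uM AcCoA, 50uM ThioGlo1. Read Ex340/Em540 at t=0 (autofluorescence flag) and t=20 min.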
# RECQ1 inh: qHTS Assay for Inhibitors of RecQ-Like Dna Helicase 1 (RECQ1); Potency, µM (highest dose often 57.3 µM), for inactives: at the highest dose activity, negative = inhibition, hits mostly inhibitors; RECQ1 DNA unwinding, red fluorescence kinetic read; hit rate 0.54% among 240,000; ATP-dependent DNA helicase Q1 (Homo sapiens), P46063;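 note: potency is the fitted concentration of half-maximal effect; plate controls were vehicle for no effect and no enzyme for full effect; nearly all actives have a fitted effect of over 30% in size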
#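 RECQ1T1 50 nM; forked duplex (20 bp + 30-nt ss tails) 200 nM, ATP 2 mM final; pH 8.0, 2 mM MgCl2, 2.5 ug/ml poly(dI-dC); 15 min compound preincubation; discontinuous kinetic read over 2 h at RT.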
# BLM inh: qHTS Assay for Inhibitors of Bloom's syndrome helicase (BLM); RecQ-like DNA helicase BLM (Homo sapiens), P54132; Potency, µM (highest dose often 56.1 µM), for the others: top-dose activity change, negative = inhibition, hits mostly inhibitors; AID 2528, 2010; recombinant BLM DNA unwinding, fluorescence dequenching; hit rate 0.2% among 350,000;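 note: potency is the fitted concentration of half-maximal effect; plate controls were vehicle for no effect and no enzyme for full effect; nearly all actives have a fitted effect of over 35% in size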
# Active calls of the source: *; i = inactive; ? = inconclusive; · = no result given; ! = not active in a repeat; [ ] = remark or other dose. Unless noted, calls come from the whole dose curve; as a rule, active = well fitted curve in the direction sought with a large enough effect; inconclusive = small, poorly fitted or top-dose-only effect, or another doubt; inactive = no such curve, though single readings can be large; an effect the other way counts as inactive or inconclusive. Unless noted, % is set by controls: 0 for no effect and ±100 for the full control effect.
SMILES,APE1 inh,PI5P4Ka inh,FEN1 inh,GCN5L2 inh,RECQ1 inh,BLM inh
COc1ccccc1N(C(C)=O)C1=C(Cl)C(=O)c2ccccc2C1=O,·,-89*,·,·,·,·
CN(C)CCCOc1c2ccccc2n(Cc2ccccc2)[n+]1[O-],-1%,·,·,9%,-10%,4%
NC(=O)N/N=C/c1cn(-c2ccccc2)nc1-c1cccnc1,12%,-3,2%,-6%,-9%,-3%
O=C(Cc1ccccc1)Nc1cccc(N2C(=O)C=CC2=O)c1,5%,-52*,8%,?,-3%,0%
CN1CCN(c2ncc3nc(CCc4ccccc4)c(=O)n(C4CC4)c3n2)CC1,7%,·,·,-13%,-1%,4%
CC(=O)c1c(C)oc2ccc(NS(=O)(=O)c3ccc(O)c(C(=O)O)c3)cc12,-4%,-21,-4%,-8%,5%,1%
COc1cc(C(Nc2ccccn2)c2ccc3ccc(C)nc3c2O)cc(OC)c1O (stereo not drawn),22%,-58*,-20%,-4%,8%,-3%
NCCCNc1ccc(Br)cn1,·,·,-6%,·,·,·
O=C(N/N=C/c1c[nH]c2ccccc12)c1cc(-c2ccc(-c3ccccc3)cc2)n[nH]1,9%,·,13%,-13%,-13%,-5%
NCCCC(N)CC(=O)NC1CNC(=O)C(C2CC(O)N=C(N)N2)NC(=O)/C(=C/NC(N)=O)NC(=O)C(CO)NC(=O)C(CO)NC1=O (stereo not drawn),·,·,·,-8%,·,58%
CC1=C(/C=C/C(C)=C/C=C/C(C)=C/C(=O)O)C(C)(C)CCC1,-9%,-1,-14%,32µM*!,?,-5%
CC(=O)c1cccc(N2Cc3ccccc3C2=NC(=O)CCl)c1,2%,-70*,-10%,-5%,i,-12%
Cc1cc(C)c(SSc2nnnn2-c2ccccc2)c(C)c1,·,-80*,·,·,·,·
COc1ccc(CCN(C)CCC(=O)Nc2cc(C)ccc2C)cc1OC,5%,-1,7%,1.6µM*,-2%,-8%
C#CCOCCOCCOCCNc1nc(N2CCN(C(=O)[C@H](CCC(=O)O)n3cc(C(N)[C@H](C)CC)nn3)CC2)nc(N2CCN(C(=O)[C@H](Cc3cc4ccccc4[nH]3)n3cc(C(N)[C@H](C)CC)nn3)CC2)n1 (stereo partly drawn),0%,·,·,-4%,-4%,2%
O=[N+]([O-])c1cc([N+](=O)[O-])c2oc(-c3ccccc3)c(Br)c2c1O,12%,-102*,45µM*,?,·,?
CCCCC(=O)Nc1ccc(C(=O)NNC(=O)c2ccc(C)c(Br)c2)cc1,25µM*,-10,-14%,-24%,-9%,-13%
Cn1c(-c2ccc3nc(N)sc3c2)nc2cc(N)ccc21,?,-28,56µM*,-2%[0.501 µM],-15%,-11%
NC(=O)C1CCN(c2nc(-c3cccc4ccccc34)cs2)CC1,-16%,·,·,·,·,·
O=C1NC(=S)SC1=Cc1ccccc1Cl,·,-79*,-9%,·,·,·
Cc1cc(C(=O)N/N=C/c2cc(Cl)cc([N+](=O)[O-])c2O)n[nH]1,-3%,-10,-1%,3%,-2%,-4%
O=[N+]([O-])c1cc(-c2ccc(/C=N\n3cnnc3)o2)cc([N+](=O)[O-])c1,31%,-59*,-7%,1%,·,-7%
C=C[C@@]1(C)CC(=O)[C@]2(O)[C@@]3(C)[C@H](O)CCC(C)(C)[C@@H]3[C@H](O)[C@H](OC(C)=O)[C@@]2(C)O1,-6%,·,·,-9%,-14%,-1%
C[n+]1ccc(/C=C/c2ccc(C=S)cc2)c2ccccc21,·,·,50µM*,·,·,·
O=C(c1ccccc1)c1ccc(O)c(O)c1O,·,-91*,?,·,·,·
SMILES,APE1 inh,PI5P4Ka inh,FEN1 inh,GCN5L2 inh,RECQ1 inh,BLM inh
CCc1c(C)c2cc(Cl)c(O)c(CN(CC)CC)c2oc1=O,8%,·,5%,-29%,i,-2%
O=C(/C=C/c1ccco1)c1cccc([N+](=O)[O-])c1,·,-73*,-8%,·,·,·
COc1cc2c(cc1OC)-c1c(OC)c(OC)cc3ccnc(c13)C2=O,?,2,7.9µM*,0%,157%,-4%
Cc1ccc(S(=O)(=O)N(C)C)cc1NC(=O)c1cc(-c2ccco2)nc2ccccc12,-5%,-56*,10%,-26%,·,-2%
CN(Cc1ccccc1F)Cc1cc(=O)oc2cc(O)c(Cl)cc12,20%,-63*,-5%,-8%,·,-4%
O=C(CSc1cn[nH]n1)Nc1cccc(C(=O)O)c1,22%[12.4 µM],-64*,8%,?,·,1%
O=C(CN1C(=O)S/C(=C\c2ccc(-c3cc(C(=O)O)ccc3Cl)o2)C1=O)Nc1ccc2c(c1)OCO2,6.7µM*,·,·,?,·,10µM*
C[n+]1ccc(/C=C/c2ccccc2O)c2ccccc21,-8%,1,?,-15%,-2%,-6%
C=CCn1c(COc2ccc(Cl)cc2)nnc1SCc1ccc(C#N)cc1,-1%,-80*,-9%,-4%,-4%,-1%
COc1cccc(O)c1O,2.5µM*,·,·,-20%,-30%,0%
CCCCc1nc2c(c3c1C[C@H](C)OC3)CN(C(=O)Nc1cccc(C#N)c1)CC2,-2%[12.4 µM],·,·,·,i[11.5 µM],-1%[12.4 µM]
CCN1C(=O)/C(=C/c2c(C)nn(C)c2C)SC1=S,-1%,·,-4%,-1%,-15%,2%
O=C(O)c1ccc2c(c1)C(=O)N(Cc1ccccc1)C2=O,1%,-73*,5%,-1%,7%,-1%
CC(C(=O)Nc1ccc(C(=O)O)c(O)c1)N1C(=O)/C(=C\c2ccco2)SC1=S (stereo not drawn),21µM*,?,3%,?,·,41%
O=Cc1cn(CC(=O)N2CCCc3ccccc32)c2ccccc12,8%,-69*,8%,-2%,-1%,0%
O=C(N/N=C/c1cc(Cl)cc([N+](=O)[O-])c1O)c1cc(-c2ccccn2)nc2ccccc12,1%,-62*,10%,-5%,-10%,-12%
CC(=O)NS(=O)(=O)c1ccc(NC(=O)/C=C/c2ccco2)cc1,?,1,8%,1%,2%,-1%
Nc1nc(=S)c2n[nH]nc2[nH]1,·,·,8%,·,·,·
Nc1nnc(CC(=O)N/N=C/c2ccc(-c3ccc(Cl)cc3Cl)o2)s1,-11%,-4,-18%,7%,17%,-11%
COc1ccc(-c2nc3c(c(SCC(=O)Nc4ccccc4OC)n2)Cc2cccc(C)c2O3)cc1,·,·,21%,1%,·,-6%
O=[N+]([O-])c1ccccc1S(=O)(=O)N1CCN(c2nc(-c3cccs3)nc3ccccc23)CC1,·,·,12%,·,·,·
Cc1ccc(NC(=O)c2cccc(NC(=O)/C=C/c3ccco3)c2)cc1C,-8%,-64*,-6%,6%,-1%,-2%
CC(c1ccccc1)n1c(S(=O)(=O)O)nc2ccccc21 (stereo not drawn),0%,-67*,2%,-7%,8%,-1%
CCCC(=O)OC/C(O)=C(\C#N)c1nc2ccccc2[nH]1,-7%,-12,-2%,-12%,i,-6%
O=C(CSc1n[nH]c(-c2ccncc2)n1)c1ccccc1,2%,·,8%,2%,6%,0%
CCCCCCCCCCCCCCCCCCOCC(COP(=O)([O-])OCC[N+](C)(C)C)OC (stereo not drawn),-2%,·,·,·,·,·
Cc1noc(C)c1-c1ccc2ncnc(NC3CCCc4ccccc43)c2c1 (stereo not drawn),-3%,·,·,·,-5%,-6%
